Bioassay records (PubChem)
PAFAH1B3 inh – inhibitors of human PAFAH1B3. Q15102. recombinant PAFAH1B3, FP-rhodamine probe, fluorescence polarization. inhibition, % at 3.39 µM. 340,000 compounds, 0.28% hits. AID 492972;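 active = inhibition above the screen-wide average of all tested compounds plus 3 SD, cut at about 25% in these data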;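 note: 0% = enzyme with DMSO only and 100% = wells lacking PAFAH1B3 protein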
LYPLA1 inh – counter-screen for PME1 inhibitors: inhibitors of human LYPLA1; O75608; recombinant LYPLA1, FP-Rh probe fluorescence polarization; 320,000 compounds, 0.16% hits; inhibition, % at 5.9 µM;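 active = inhibition above the mean of all tested compounds plus 3 SD, set per campaign, cut at about 14% in these data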;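 note: inhibitors block serine hydrolase probe labeling of LYPLA1 so polarization falls; 0% = enzyme with DMSO and 100% = wells lacking LYPLA1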
PAFAH2 FP inh – PAFAH2 (human) inhibition; recombinant PAFAH2, FP-rhodamine activity probe, fluorescence polarization; inhibition, % at 3.39 µM; 340,000 compounds, 0.99% hits; AID 492956;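 active = inhibition above the mean over all tested compounds plus 3 SD, cut at about 30% in these data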;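 note: inhibitors block probe labeling of enzyme so polarization drops; 0% = enzyme with DMSO and 100% = wells lacking PAFAH2 protein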
PAFAH1B2 FP inh – PAFAH1B2 (human) inhibition; P68402; recombinant PAFAH1B2, FP-rhodamine activity probe, fluorescence polarization; inhibition, % at 3.39 µM; 340,000 compounds, 1.2% hits;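 active = inhibition above the mean of all tested compounds plus 3 SD, cut at about 24% in these data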;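 note: 0% = enzyme with DMSO and 100% = wells lacking PAFAH1B2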
Target sequence (P68402 whole entry, looked up): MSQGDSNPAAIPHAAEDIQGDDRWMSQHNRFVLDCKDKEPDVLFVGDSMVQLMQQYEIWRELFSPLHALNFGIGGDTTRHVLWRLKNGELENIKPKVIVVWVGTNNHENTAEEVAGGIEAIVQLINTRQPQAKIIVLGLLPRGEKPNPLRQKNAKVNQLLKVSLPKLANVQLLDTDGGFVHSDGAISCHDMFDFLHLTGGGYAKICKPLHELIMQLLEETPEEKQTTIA
LYPLA2 counter – LYPLA2 (human) inhibition in PME1 counter-screen; inhibition, % at 5.9 µM; AID 2177; recombinant LYPLA2, FP-Rh probe fluorescence polarization; 320,000 compounds, 0.38% hits; O95372;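 active = inhibition above the screen-wide mean plus 3 SD, limit set per campaign, cut at about 26% in these data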;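 note: 0% = LYPLA2 with DMSO and 100% = wells lacking LYPLA2 enzyme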
Target sequence (O95372 whole entry, looked up): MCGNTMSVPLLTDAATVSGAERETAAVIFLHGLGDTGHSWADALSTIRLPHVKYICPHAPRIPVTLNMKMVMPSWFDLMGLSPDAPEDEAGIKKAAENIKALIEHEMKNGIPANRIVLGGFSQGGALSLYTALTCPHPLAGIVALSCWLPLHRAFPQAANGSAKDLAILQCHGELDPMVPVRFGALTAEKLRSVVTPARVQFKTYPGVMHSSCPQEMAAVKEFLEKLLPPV
pPAFAH FP inh – inhibitors of human plasma PAF acetylhydrolase (pPAFAH); AID 463082; 330,000 compounds, 1.5% hits; Q13093; inhibition, % at 3.39 µM; recombinant pPAFAH, FP-rhodamine probe fluorescence polarization;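 active = inhibition above the mean inhibition across the screen plus 3 SD, cut at about 25% in these data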;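 note: inhibitors block binding of the rhodamine activity-based probe so polarization drops; 0% = enzyme with DMSO and 100% = wells lacking pPAFAH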
LYPLA2 conf – LYPLA2 (human) inhibition, confirmation counter-screen | shares compounds with LYPLA2 counter | recombinant LYPLA2, FP-Rh probe fluorescence polarization | inhibition, % at 5.9 µM | 1,100 compounds, 72% hits;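 active = mean inhibition across replicates above the hit cutoff set in the primary screen, cut at about 26% in these data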;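 note: blocked labeling of the enzyme by serine hydrolase FP-Rh probe lowers polarization; 0% = enzyme with DMSO and 100% = wells lacking LYPLA2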
LYPLA2 ABPP – inhibitors of human LYPLA2 | shares compounds with LYPLA2 counter | rhLYPLA2 in mouse brain proteome, gel ABPP FP-Rh | inhibition, % at 20 µM | 150 compounds, 30% hits | AID 652029;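 active = inhibition of LYPLA2 enzyme probe labeling above about 50%, limit read from the data; inactive = inhibition below that limit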;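 note: loss of FP-Rh probe labeling of the LYPLA2 gel band measured as band density; 0% = DMSO only control band and 100% = blank gel background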
The depositor's hits bear a star; / = no result shown. An excerpt weighted towards active compounds, which were near 2.9% of everything screened.

SMILES	PAFAH1B3 inh	LYPLA1 inh	PAFAH2 FP inh	PAFAH1B2 FP inh	LYPLA2 counter	pPAFAH FP inh	LYPLA2 conf	others
N#Cc1ccc(CN2CCN(CC(=O)NCCc3ccc(Cl)cc3Cl)CC2)cc1	5	-1	18	15	27*	0	17
Cc1cccc(NC(c2ccc(O)cc2)c2ccc3ccc(C)nc3c2O)n1 (stereo unspecified)	-1	-2	0	3	4	6	/
CC1CCCCC1NC(=O)c1cccc(N2C(=O)C3C4C=CC(C4)C3C2=O)c1 (stereo unspecified)	3	-2	-14	9	7	2	/
Cc1cc(NS(=O)(=O)c2ccc(NC(=O)Nc3ccccc3)cc2)no1	-3	-1	-7	2	5	8	/
CC[n+]1c(/C=C/N(C)c2ccccc2)oc2ccccc21	0	3	1	0	-3	6	/
CC(C)(C)c1cc(NC(=O)COC(=O)c2nccnc2N)n(-c2ccccc2)n1	7	3	1	0	2	0	/
COc1ccc([C@H]2CC(=O)C=C(c3cccc(C#N)c3)C2)cc1	6	12	14	3	33*	9	26*
O=C(CCCC(=O)N1CCN(c2ccc([N+](=O)[O-])cc2)CC1)c1ccccc1	5	9	8	3	34*	7	33*
CN(C(=O)c1ccc(NC(=O)Cc2cccc(NC(=O)C3CCN(C(=O)C4CCCC4)CC3)c2)cc1)C1CCCC1	1	3	-1	-5	32*	0	-5
O=C(CN1CCN(C/C=C/c2ccccc2)CC1)NCc1ccc(Cl)cc1	3	6	2	1	42*	3	34*
C/C(=N\NC(=O)CN1CCN(S(=O)(=O)c2ccc(C)cc2)CC1)c1cccnc1	6	1	5	6	1	-4	/
C=CCN1C(=O)/C(=C\C(C)=C\c2ccccc2)SC1=S	6	0	-2	2	-2	2	/
CN(CC(=O)O/N=C(\N)c1ccccn1)S(=O)(=O)c1ccc(Br)cc1	5	3	11	16	40*	0	22
Cc1ccc(NC(=O)c2cccc(Oc3ccc([N+](=O)[O-])cc3)c2)c(C(=O)O)c1	2	0	4	0	26*	7	38*
COc1ccccc1-n1cc(C(=O)NCC(=O)N2CCN(c3ccccc3)CC2)c2ccccc2c1=O	3	4	-1	-1	37*	2	27*
O=C(c1ccc(N2CCN(C(=O)c3ccccc3)CC2)cc1)c1cccc(F)c1	9	-3	-2	-1	27*	8	30*
COc1ccc2nc(SCC(=O)C(C)(C)C)[nH]c2c1	-2	3	8	4	0	2	/
NC(=O)CC(NC(=O)c1ccc(Br)cc1)c1ccc(N2CCN(c3ccccn3)CC2)c([N+](=O)[O-])c1 (stereo unspecified)	5	3	-1	2	50*	8	57*	LYPLA2 ABPP=37
Cc1ccc(C(=O)NCCC(=O)N2CCCC2)cc1	0	3	-4	1	1	2	/
O=C(N/N=C/c1cccc(Oc2ccc([N+](=O)[O-])cc2[N+](=O)[O-])c1)c1cncc(Br)c1	2	-2	-4	-2	45*	2	39*
Nc1nc(N)c(N=Nc2ccc(SCC(=O)O)cc2)c(=O)[nH]1	3	4	6	5	3	0	/
Cc1nc(C(=O)NC2CCCCC2)sc1C1(C)CC(c2cccc([N+](=O)[O-])c2)=NO1 (stereo unspecified)	5	-1	-6	5	50*	6	60*	LYPLA2 ABPP=45
COc1ccc(NC(=S)Nc2ccc(OCc3ccccc3)cc2)c(OC)c1	5	1	-2	5	5	6	/
COc1ccc(C2=NN(c3ccc(C=O)cc3)C(c3ccccc3)C2)cc1 (stereo unspecified)	/	-6	/	/	1	13	/
COc1ccc(CC(=O)Nc2cccc(-c3nnc(-c4ccc(C)cc4)o3)c2)cc1OC	0	-3	-17	-7	31*	0	13
SMILES	PAFAH1B3 inh	LYPLA1 inh	PAFAH2 FP inh	PAFAH1B2 FP inh	LYPLA2 counter	pPAFAH FP inh	LYPLA2 conf	others
COc1cc2c(cc1NC(=O)CSc1nnc(COc3ccc(Cl)cc3)n1C)oc1ccccc12	1	-9	-2	-1	-10	1	/
NC(=O)CC(NC(=O)c1ccccc1)c1ccc(N2CCN(c3ccc(F)cc3)CC2)c([N+](=O)[O-])c1 (stereo unspecified)	4	-4	10	2	27*	1	33*
O=C(O)c1cccc(N2C(=O)c3ccc(C(=O)c4cccc([N+](=O)[O-])c4)cc3C2=O)c1	6	4	2	1	45*	1	58*	LYPLA2 ABPP=45
COc1ccc(N2CCN(C(=O)c3ccc(-c4ccccc4)cc3)CC2)cc1	5	1	-8	-1	34*	6	35*
O=C(CCCN1C(=O)c2cccc3cccc(c23)C1=O)N1CCN(c2ccc(F)cc2)CC1	2	11	5	11	54*	8	50*
O=S(=O)(c1ccc(NC(=S)N2CCN(c3ccccc3F)CC2)cc1)N1CCOCC1	-4	0	6	3	38*	2	30*
O=C(COC(=O)c1cnccn1)c1ccc(C2CCCCC2)cc1	-7	1	-8	8	31*	9	30*
CCOC(=O)C1CCCN(C(=O)c2ccc3nc(-c4cccc(OC)c4)oc3c2)C1 (stereo unspecified)	1	7	1	-2	56*	9	57*
CCN(CC)CCCNC(=O)CNC(=O)c1nn(-c2ccc(OC)cc2)c(=O)c2ccccc12	3	1	6	-2	4	-3	/
O=C(CCc1nnc(Cc2ccc3c(c2)OCO3)o1)N(CC1CCC1)CC1CCCO1 (stereo unspecified)	1	6	-2	2	5	5	/
O=C(O)/C=C/C(=O)N1CCN(S(=O)(=O)c2cccc(C(F)(F)F)c2)CC1	4	1	-6	9	2	3	/
O=C(COc1ccc(Cl)cc1)N1CCN(Cc2ccc3c(c2)OCO3)CC1	-2	1	-8	3	34*	-4	29*
O=C(/C=C/c1ccccc1[N+](=O)[O-])N1CCOCC1	1	2	-2	4	0	-3	/
CC(C)(C)N=Cc1c(O)ccc2oc3c(c12)CCCC3	8	-3	11	4	-3	2	/
c1ccc(OCCN2CCN(Cc3nc(-c4ccc5c(c4)OCO5)no3)CC2)cc1	-11	-2	6	2	26*	-3	26
C=C1CCC[C@]2(C)C[C@H]3OC(=O)C(CNC(CC)CO)[C@H]3CC12 (stereo partly specified)	12	-3	26	19	-6	-2	/
O=C(Nc1nn[nH]n1)c1ccc(S(=O)(=O)N2CCCCC2)cc1	5	-1	-2	7	-4	0	/
